The supplement of paper PMC11732987, “Enantioselective OTUD7B fragment discovery through chemoproteomics screening and high-throughput optimisation” (Communications Chemistry, 2025)

What was measured:
Assay in all cases: log2 ratio of Biotin-Ahx-Ub-VS probe labelling (compound/DMSO); higher = less target engagement, active = hit call of the paper (q ≤ 0.05, log2 ratio ≤ -1)
Conditions in all cases: treatment time: 3 h
[1] = compound: CCC1N(CCc2sccc12)C(=O)CCl
Outline: (§1)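 DUBs in HEK293T lysate were labelled with Biotin-Ahx-Ub-VS (0.5 µM final, 1 h) after a 3 h treatment with compound at 50 or 200 µM or with DMSO, done in triplicate on 495 µg of lysate per sample. NeutrAvidin-enriched proteins were digested with LysC and trypsin and run by diaPASEF LC-MS/MS. Median-normalised label-free quantities gave average base-two log ratios of compound to DMSO by unpaired t-test, restricted to proteins with at least 2 unique peptides.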

[2] = compound: CN1c2ccccc2C(CS1(=O)=O)NC(=O)CCl
Outline: as §1

[3] = compound: Cl.ClCC(=O)N1CCc2ncncc2C1
Outline: as §1

[4] = compound: Cl.Cn1ncc2C(CCCc12)NC(=O)CCl
Outline: as §1

[5] = compound: ClCC(=O)NC1CCOc2ccccc12
Outline: as §1

[6] = compound: ClCC(=O)NC1CCCc2ccccc12
Outline: (§2)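 Average ratios of compound to vehicle were obtained by unpaired t-test. Beforehand, 495 µg samples of HEK293T lysate in buffer with protease inhibitors were treated in triplicate with compound over a concentration series or vehicle for 3 h, then with 0.5 µM final Biotin-Ahx-Ub-VS for 1 h. Labelled deubiquitinases were NeutrAvidin-enriched, digested and quantified label-free by diaPASEF LC-MS/MS in Spectronaut, normalised to the global median. Values are log2 and cover proteins with at least two unique peptides.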

[7] = compound: ClCC(=O)N[C@@H]1CCCc2ccccc12
Outline: as §2

[8] = compound: ClCC(=O)N[C@H]1CCCc2ccccc12
Outline: as §2

[9] = compound: CCC1N(CCc2cc(OC)c(Cl)cc12)C(=O)CCl
Outline: as §1

[10] = compound: CCCC1N(CCc2cc(OC)c(OC)cc12)C(=O)CCl
Outline: as §1

Measured: log2 ratio of Biotin-Ahx-Ub-VS probe labelling

UniProt P51784
UniProt P51784, sequence (P51784 whole entry): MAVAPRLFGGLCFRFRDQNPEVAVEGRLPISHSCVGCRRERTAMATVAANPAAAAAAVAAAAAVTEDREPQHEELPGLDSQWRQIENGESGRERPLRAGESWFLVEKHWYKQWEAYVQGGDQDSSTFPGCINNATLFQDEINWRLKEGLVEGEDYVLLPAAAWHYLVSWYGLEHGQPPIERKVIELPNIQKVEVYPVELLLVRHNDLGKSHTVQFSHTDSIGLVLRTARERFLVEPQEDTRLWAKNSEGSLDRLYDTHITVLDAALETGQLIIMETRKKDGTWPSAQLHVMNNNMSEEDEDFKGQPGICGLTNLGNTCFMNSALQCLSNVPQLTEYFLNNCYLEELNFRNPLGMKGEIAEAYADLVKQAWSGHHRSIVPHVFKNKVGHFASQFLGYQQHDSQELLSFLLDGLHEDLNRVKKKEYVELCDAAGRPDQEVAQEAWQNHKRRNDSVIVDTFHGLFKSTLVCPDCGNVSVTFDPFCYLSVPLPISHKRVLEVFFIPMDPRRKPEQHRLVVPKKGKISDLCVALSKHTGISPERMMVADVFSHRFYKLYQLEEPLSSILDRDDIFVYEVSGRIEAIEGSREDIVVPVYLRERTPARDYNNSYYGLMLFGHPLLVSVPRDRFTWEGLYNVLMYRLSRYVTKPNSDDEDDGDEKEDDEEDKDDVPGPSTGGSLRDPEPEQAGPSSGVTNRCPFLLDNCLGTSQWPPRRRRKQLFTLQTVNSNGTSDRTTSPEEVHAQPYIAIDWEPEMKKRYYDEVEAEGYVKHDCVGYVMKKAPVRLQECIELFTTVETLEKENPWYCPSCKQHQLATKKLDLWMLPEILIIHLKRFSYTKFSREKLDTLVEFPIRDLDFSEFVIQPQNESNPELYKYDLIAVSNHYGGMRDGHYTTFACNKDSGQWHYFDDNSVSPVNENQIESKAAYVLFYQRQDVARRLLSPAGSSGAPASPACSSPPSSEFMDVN
active: [10]; compound concentration: 200uM -1.44
inactive: [1]; compound concentration: 50uM 0.031 | [1]; compound concentration: 200uM -0.194 | [2]; compound concentration: 50uM -0.0381 | [2]; compound concentration: 200uM -0.118 | [3]; compound concentration: 50uM 0.0396 | [3]; compound concentration: 200uM -0.389 | [4]; compound concentration: 50uM 0.218 | [4]; compound concentration: 200uM 0.132 | [5]; compound concentration: 50uM 0.157 | [5]; compound concentration: 200uM -0.115 | [6]; compound concentration: 0.78uM -0.0264 | [6]; compound concentration: 1.56uM -0.0198 | [6]; compound concentration: 3.13uM -0.0986 | [6]; compound concentration: 6.25uM 0.0318 | [6]; compound concentration: 12.5uM -0.0982 | [6]; compound concentration: 25uM -0.201 | [6]; compound concentration: 50uM 0.0391 | [6]; compound concentration: 100uM -0.0818 | [6]; compound concentration: 200uM -0.0885 | [7]; compound concentration: 0.78uM -0.219 | [7]; compound concentration: 1.56uM -0.052 | [7]; compound concentration: 3.13uM -0.00301 | [7]; compound concentration: 6.25uM -0.0872 | [7]; compound concentration: 12.5uM -0.0816 | [7]; compound concentration: 25uM 0.00546 | [7]; compound concentration: 50uM -0.0574 | [7]; compound concentration: 100uM -0.00104 | [7]; compound concentration: 200uM -0.228 | [8]; compound concentration: 0.78uM -0.0931 | [8]; compound concentration: 1.56uM -0.0394 | [8]; compound concentration: 3.13uM -0.0291 | [8]; compound concentration: 6.25uM 0.0533 | [8]; compound concentration: 12.5uM -0.077 | [8]; compound concentration: 25uM -0.127 | [8]; compound concentration: 50uM -0.0252 | [8]; compound concentration: 100uM -0.0157 | [8]; compound concentration: 200uM -0.158 | [9]; compound concentration: 50uM -0.0453 | [9]; compound concentration: 200uM -0.739 | [10]; compound concentration: 50uM -0.482

EIF3F (UniProt O00303)
UniProt O00303, sequence (O00303 whole entry): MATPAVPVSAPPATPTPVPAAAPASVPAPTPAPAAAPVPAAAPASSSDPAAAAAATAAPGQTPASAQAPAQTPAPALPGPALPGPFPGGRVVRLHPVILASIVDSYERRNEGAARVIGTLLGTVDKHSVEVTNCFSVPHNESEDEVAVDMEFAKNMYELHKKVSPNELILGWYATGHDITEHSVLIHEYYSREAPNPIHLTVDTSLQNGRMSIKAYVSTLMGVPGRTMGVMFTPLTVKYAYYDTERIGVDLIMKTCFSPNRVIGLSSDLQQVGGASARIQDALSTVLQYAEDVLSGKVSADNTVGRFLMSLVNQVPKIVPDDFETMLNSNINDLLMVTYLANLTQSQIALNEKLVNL
inactive: [1]; compound concentration: 50uM -0.16 | [1]; compound concentration: 200uM -0.05 | [2]; compound concentration: 50uM -0.111 | [2]; compound concentration: 200uM -0.0123 | [3]; compound concentration: 50uM 0.026 | [3]; compound concentration: 200uM -0.017 | [4]; compound concentration: 50uM -0.0544 | [4]; compound concentration: 200uM -0.232 | [5]; compound concentration: 50uM -0.204 | [5]; compound concentration: 200uM 0.0458 | [6]; compound concentration: 0.78uM -0.0827 | [6]; compound concentration: 1.56uM 0.0402 | [6]; compound concentration: 3.13uM -0.164 | [6]; compound concentration: 6.25uM -0.148 | [6]; compound concentration: 12.5uM 0.141 | [6]; compound concentration: 25uM -0.0954 | [6]; compound concentration: 50uM -0.209 | [6]; compound concentration: 100uM -0.401 | [6]; compound concentration: 200uM -0.0132 | [7]; compound concentration: 0.78uM -0.295 | [7]; compound concentration: 1.56uM 0.0826 | [7]; compound concentration: 3.13uM -0.0906 | [7]; compound concentration: 6.25uM -0.461 | [7]; compound concentration: 12.5uM -0.244 | [7]; compound concentration: 25uM -0.214 | [7]; compound concentration: 50uM -0.034 | [7]; compound concentration: 100uM 0.00457 | [7]; compound concentration: 200uM 0.0644 | [8]; compound concentration: 0.78uM -0.0754 | [8]; compound concentration: 1.56uM -0.0584 | [8]; compound concentration: 3.13uM -0.182 | [8]; compound concentration: 6.25uM 0.0402 | [8]; compound concentration: 12.5uM -0.0792 | [8]; compound concentration: 25uM -0.00315 | [8]; compound concentration: 50uM -0.0696 | [8]; compound concentration: 100uM -0.0985 | [8]; compound concentration: 200uM -0.313 | [9]; compound concentration: 50uM -0.015 | [9]; compound concentration: 200uM -0.16 | [10]; compound concentration: 50uM -0.0996 | [10]; compound concentration: 200uM 0.154

USP34 (UniProt Q70CQ2)
UniProt Q70CQ2, sequence (Q70CQ2 whole entry): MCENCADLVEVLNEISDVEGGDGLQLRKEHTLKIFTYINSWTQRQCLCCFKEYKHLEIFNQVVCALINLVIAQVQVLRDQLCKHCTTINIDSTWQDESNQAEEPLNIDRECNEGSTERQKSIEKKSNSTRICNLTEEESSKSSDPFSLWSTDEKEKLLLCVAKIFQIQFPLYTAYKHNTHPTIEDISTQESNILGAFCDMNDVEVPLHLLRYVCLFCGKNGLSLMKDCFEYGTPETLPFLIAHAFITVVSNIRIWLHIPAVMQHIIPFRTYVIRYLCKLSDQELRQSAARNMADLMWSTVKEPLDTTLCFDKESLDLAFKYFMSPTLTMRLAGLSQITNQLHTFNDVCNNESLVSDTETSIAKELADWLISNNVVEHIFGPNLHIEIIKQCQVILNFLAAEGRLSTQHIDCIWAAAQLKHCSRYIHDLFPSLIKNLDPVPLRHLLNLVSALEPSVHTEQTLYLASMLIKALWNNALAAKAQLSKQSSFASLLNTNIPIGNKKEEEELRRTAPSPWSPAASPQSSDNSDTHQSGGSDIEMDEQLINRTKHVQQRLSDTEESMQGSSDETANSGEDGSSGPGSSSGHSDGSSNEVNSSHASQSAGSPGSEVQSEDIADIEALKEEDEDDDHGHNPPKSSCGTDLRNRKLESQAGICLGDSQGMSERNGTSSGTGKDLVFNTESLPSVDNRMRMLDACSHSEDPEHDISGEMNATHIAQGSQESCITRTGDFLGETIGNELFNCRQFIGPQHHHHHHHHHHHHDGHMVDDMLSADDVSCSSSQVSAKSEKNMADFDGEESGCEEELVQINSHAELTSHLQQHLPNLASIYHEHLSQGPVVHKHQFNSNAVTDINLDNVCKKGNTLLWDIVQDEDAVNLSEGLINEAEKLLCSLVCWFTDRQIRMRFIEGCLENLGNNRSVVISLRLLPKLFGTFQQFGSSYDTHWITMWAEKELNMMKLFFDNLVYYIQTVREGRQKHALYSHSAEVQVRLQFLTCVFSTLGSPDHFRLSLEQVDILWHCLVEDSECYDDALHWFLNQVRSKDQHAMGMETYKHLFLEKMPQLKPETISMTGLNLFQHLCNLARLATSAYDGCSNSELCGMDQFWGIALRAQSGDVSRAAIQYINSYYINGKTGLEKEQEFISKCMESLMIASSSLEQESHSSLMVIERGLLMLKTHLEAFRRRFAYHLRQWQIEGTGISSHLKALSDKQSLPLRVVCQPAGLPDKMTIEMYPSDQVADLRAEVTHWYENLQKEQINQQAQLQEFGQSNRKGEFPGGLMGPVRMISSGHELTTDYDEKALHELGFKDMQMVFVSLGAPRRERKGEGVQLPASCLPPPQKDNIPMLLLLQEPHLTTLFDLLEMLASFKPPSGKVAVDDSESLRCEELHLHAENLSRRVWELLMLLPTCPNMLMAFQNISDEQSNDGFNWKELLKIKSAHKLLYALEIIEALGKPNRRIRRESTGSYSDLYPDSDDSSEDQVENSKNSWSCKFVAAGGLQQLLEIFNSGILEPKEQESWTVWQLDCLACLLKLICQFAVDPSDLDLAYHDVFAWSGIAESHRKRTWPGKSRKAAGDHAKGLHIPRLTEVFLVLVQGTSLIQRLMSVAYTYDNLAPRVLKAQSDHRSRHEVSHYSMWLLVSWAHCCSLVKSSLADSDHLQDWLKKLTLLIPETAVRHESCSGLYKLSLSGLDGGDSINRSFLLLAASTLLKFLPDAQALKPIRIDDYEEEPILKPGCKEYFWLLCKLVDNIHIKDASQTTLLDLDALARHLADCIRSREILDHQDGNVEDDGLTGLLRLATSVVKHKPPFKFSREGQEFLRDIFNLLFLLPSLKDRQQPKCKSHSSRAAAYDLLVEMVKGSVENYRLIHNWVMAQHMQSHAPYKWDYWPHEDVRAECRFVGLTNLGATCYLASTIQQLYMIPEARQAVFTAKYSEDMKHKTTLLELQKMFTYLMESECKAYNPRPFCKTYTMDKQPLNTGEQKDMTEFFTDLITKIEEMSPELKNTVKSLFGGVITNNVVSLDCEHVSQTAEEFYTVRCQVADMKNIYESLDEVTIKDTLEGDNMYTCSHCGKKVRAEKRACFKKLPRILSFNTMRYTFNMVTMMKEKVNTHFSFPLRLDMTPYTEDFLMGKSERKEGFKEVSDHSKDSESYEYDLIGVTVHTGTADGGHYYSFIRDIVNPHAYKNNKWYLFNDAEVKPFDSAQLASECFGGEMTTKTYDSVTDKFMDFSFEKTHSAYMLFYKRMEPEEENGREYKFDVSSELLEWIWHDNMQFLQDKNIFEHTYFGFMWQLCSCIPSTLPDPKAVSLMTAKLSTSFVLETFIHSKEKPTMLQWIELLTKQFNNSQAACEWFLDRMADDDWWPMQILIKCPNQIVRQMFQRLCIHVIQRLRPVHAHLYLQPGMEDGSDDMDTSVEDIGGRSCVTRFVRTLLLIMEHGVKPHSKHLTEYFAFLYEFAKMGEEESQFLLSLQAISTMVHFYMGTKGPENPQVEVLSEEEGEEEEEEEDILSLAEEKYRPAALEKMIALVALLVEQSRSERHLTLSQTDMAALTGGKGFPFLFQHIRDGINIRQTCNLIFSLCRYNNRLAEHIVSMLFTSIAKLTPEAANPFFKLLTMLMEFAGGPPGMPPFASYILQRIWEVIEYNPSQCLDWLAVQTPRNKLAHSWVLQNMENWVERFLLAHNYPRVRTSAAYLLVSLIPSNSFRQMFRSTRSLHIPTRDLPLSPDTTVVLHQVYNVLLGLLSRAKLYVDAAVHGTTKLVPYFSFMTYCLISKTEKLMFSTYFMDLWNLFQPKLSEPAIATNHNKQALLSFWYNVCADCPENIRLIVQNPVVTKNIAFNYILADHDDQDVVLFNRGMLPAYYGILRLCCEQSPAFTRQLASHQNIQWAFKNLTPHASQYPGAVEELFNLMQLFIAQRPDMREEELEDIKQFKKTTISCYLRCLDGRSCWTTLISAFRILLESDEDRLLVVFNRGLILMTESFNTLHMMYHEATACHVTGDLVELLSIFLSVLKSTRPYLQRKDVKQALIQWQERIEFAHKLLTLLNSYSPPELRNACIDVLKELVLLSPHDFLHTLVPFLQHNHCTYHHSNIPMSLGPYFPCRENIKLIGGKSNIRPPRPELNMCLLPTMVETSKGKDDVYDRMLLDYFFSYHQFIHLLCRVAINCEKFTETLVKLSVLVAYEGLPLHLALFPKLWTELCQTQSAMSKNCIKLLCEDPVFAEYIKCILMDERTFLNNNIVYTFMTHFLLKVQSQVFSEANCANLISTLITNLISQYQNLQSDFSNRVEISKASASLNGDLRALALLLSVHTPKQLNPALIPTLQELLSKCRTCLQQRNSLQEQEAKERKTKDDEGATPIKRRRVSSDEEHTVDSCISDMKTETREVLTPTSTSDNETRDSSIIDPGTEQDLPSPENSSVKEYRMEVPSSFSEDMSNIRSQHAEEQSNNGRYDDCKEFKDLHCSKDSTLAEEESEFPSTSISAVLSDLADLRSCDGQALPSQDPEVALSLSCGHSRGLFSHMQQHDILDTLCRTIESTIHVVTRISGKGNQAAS
inactive: [1]; compound concentration: 50uM 0.0562 | [1]; compound concentration: 200uM 0.0678 | [2]; compound concentration: 50uM -0.259 | [2]; compound concentration: 200uM -0.515 | [3]; compound concentration: 50uM -0.659 | [3]; compound concentration: 200uM 0.31 | [4]; compound concentration: 50uM 0.745 | [4]; compound concentration: 200uM -0.98 | [5]; compound concentration: 50uM -0.212 | [5]; compound concentration: 200uM -0.0537 | [6]; compound concentration: 0.78uM 0.221 | [6]; compound concentration: 1.56uM 0.0458 | [6]; compound concentration: 3.13uM 0.0621 | [6]; compound concentration: 6.25uM -0.0557 | [6]; compound concentration: 12.5uM -0.314 | [6]; compound concentration: 25uM 0.126 | [6]; compound concentration: 50uM 0.134 | [6]; compound concentration: 100uM 0.11 | [6]; compound concentration: 200uM -0.619 | [7]; compound concentration: 0.78uM -0.0727 | [7]; compound concentration: 1.56uM -0.0851 | [7]; compound concentration: 3.13uM -0.276 | [7]; compound concentration: 6.25uM -0.184 | [7]; compound concentration: 12.5uM -0.209 | [7]; compound concentration: 25uM -0.23 | [7]; compound concentration: 50uM -0.396 | [7]; compound concentration: 100uM 0.0355 | [7]; compound concentration: 200uM 0.0474 | [8]; compound concentration: 0.78uM 0.0344 | [8]; compound concentration: 1.56uM -0.271 | [8]; compound concentration: 3.13uM -0.199 | [8]; compound concentration: 6.25uM 0.0878 | [8]; compound concentration: 12.5uM 0.322 | [8]; compound concentration: 25uM -0.00214 | [8]; compound concentration: 50uM 0.198 | [8]; compound concentration: 100uM 0.181 | [8]; compound concentration: 200uM -0.295 | [9]; compound concentration: 50uM 0.165 | [10]; compound concentration: 50uM 0.0993 | [10]; compound concentration: 200uM 0.244
active: [9]; compound concentration: 200uM -1.07

UCHL3 (UniProt P15374)
UniProt P15374, sequence (P15374 whole entry): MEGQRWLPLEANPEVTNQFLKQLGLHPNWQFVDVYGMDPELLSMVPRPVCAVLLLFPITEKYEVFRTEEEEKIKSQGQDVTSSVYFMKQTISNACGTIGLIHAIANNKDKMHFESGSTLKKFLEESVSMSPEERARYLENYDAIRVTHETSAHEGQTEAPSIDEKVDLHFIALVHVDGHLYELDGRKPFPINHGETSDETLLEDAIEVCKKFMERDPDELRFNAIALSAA
inactive: [1]; compound concentration: 50uM -0.196 | [1]; compound concentration: 200uM -0.314 | [2]; compound concentration: 50uM -0.297 | [2]; compound concentration: 200uM -0.153 | [3]; compound concentration: 50uM -0.183 | [3]; compound concentration: 200uM -0.417 | [4]; compound concentration: 50uM -0.099 | [4]; compound concentration: 200uM 0.0584 | [5]; compound concentration: 50uM -0.019 | [5]; compound concentration: 200uM -0.018 | [6]; compound concentration: 0.78uM -0.0289 | [6]; compound concentration: 1.56uM 0.0129 | [6]; compound concentration: 3.13uM -0.0693 | [6]; compound concentration: 6.25uM 0.048 | [6]; compound concentration: 12.5uM 0.0678 | [6]; compound concentration: 25uM -0.149 | [6]; compound concentration: 50uM 0.0701 | [6]; compound concentration: 100uM 0.149 | [6]; compound concentration: 200uM -0.0196 | [7]; compound concentration: 0.78uM -0.0917 | [7]; compound concentration: 1.56uM -0.101 | [7]; compound concentration: 3.13uM 0.0215 | [7]; compound concentration: 6.25uM 0.0584 | [7]; compound concentration: 12.5uM -0.0931 | [7]; compound concentration: 25uM -0.0862 | [7]; compound concentration: 50uM -0.186 | [7]; compound concentration: 100uM -0.142 | [7]; compound concentration: 200uM -0.0506 | [8]; compound concentration: 0.78uM -0.0451 | [8]; compound concentration: 1.56uM -0.0987 | [8]; compound concentration: 3.13uM 0.048 | [8]; compound concentration: 6.25uM 0.105 | [8]; compound concentration: 12.5uM -0.0766 | [8]; compound concentration: 25uM -0.0628 | [8]; compound concentration: 50uM -0.0352 | [8]; compound concentration: 100uM -0.00864 | [8]; compound concentration: 200uM -0.0634 | [9]; compound concentration: 50uM 0.093 | [9]; compound concentration: 200uM -0.266 | [10]; compound concentration: 50uM -0.509 | [10]; compound concentration: 200uM -0.431
